High-throughput results deposited in PubChem by several laboratories.
Shown are actives, neighbours in structure and some others; about 3.2% of the full set was active somewhere.
Rv3671c protease = inhibits the M. tuberculosis serine protease Rv3671c | actives 0.048% (n = 320,000) | P9WHR9 | inhibition, % at 5.96 µM; in the data active = inhibition above about 38%;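 also: extracellular domain of Rv3671c used as enzyme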
SSB-PriA inh = inhibitors of Klebsiella pneumoniae PriA binding to SSB C-terminal tail. AlphaScreen SSBct-PriA binding, biotinylated peptide. inhibition, % at 33 µM. actives 0.6% (n = 430,000); in the data active = inhibition mostly above about 37%, no sharp cut-off; inactive = mostly below about 20%
GDH-TPI counter = counter-screen for M. tuberculosis FBA inhibitors: GDH-TPI coupled enzymes | GDH-TPI coupled enzyme counterscreen, NADH absorbance | inhibition, % at 4.8 µM | actives 1.2% (n = 360,000); in the data active = inhibition above about 30%
Mtb UGM inh = inhibitors of M. tuberculosis UDP-galactopyranose mutase; actives 0.06% (n = 320,000); inhibition, % at 10 µM; AID 504406; purified UGM, fluorescence polarization probe displacement; P9WIQ1; in the data active = inhibition above about 10%, passing the limit was not always enough; inconclusive = no clear call, values can overlap the other calls
Target sequence (P9WIQ1 whole entry, looked up): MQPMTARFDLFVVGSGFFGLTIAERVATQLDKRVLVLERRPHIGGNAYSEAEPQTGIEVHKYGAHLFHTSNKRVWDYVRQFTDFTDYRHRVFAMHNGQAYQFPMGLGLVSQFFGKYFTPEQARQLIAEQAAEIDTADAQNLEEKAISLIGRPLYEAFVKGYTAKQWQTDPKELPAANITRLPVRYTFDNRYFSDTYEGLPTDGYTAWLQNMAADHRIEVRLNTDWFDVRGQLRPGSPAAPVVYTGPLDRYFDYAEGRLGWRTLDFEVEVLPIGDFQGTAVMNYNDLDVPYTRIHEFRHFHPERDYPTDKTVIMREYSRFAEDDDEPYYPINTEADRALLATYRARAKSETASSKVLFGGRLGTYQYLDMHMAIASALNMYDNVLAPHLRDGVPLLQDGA
Mtb bLac sens = beta-lactam sensitization of Mtb H37Rv | actives 0.27% (n = 330,000) | inhibition, % at 25 µM | M. tuberculosis H37Rv growth with meropenem, percent inhibition | AID 434955; call rule not given here;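 also: growth measured after seven days incubation then overnight dye step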
FBA Mtb inh = Mtb fructose-bisphosphate aldolase inhibition. purified M. tuberculosis FBA, fluorescence read-out. AID 588726. actives 2.3% (n = 360,000). inhibition, % at 1 µM. P9WQA3; in the data active = inhibition above about 27%
Numbers stand for hits; 0 = inactive; ? = inconclusive; - = no result shown; + = active, no number; ! = a repeat was not active.

SMILES | Rv3671c protease | SSB-PriA inh | GDH-TPI counter | Mtb UGM inh | Mtb bLac sens | FBA Mtb inh
CN(C)c1ccc(/C=N/NC(=O)C(=O)N2CCCCCC2)cc1 | 0 | - | 35.5 | 0 | 0 | 0
COc1ccc(NC(=O)COC(=O)c2ccc(S(=O)(=O)N3CC(C)CC(C)C3)cc2)cc1OC (centres undefined) | - | - | 0 | - | - | 0
COc1ccc(Br)cc1C=NN1CCN(Cc2ccccc2Cl)CC1 | - | 0 | - | - | - | -
COc1cccc(-c2nc(-c3ccccn3)no2)c1OC | 0 | 0 | 0 | 0 | 0 | 0
CCOc1cc(C=NO)cc(Cl)c1OC | - | 0 | - | - | - | -
COc1cnc(-c2ccccn2)[nH]c1=O | 0 | 144! | 0 | 0 | 0 | 0
Cc1cc(=O)[nH]c2c(C)c(N)ccc12 | 0 | 0 | 0 | 0 | 0 | +
CN1C(=O)C(C)(C)COc2ccc(NS(=O)(=O)c3ccc4c(c3)CCCC4)cc21 | - | 0 | - | - | - | -
CCN(CC)CCN(C(=O)c1ccc(C(=O)c2ccccc2)cc1)c1nc2cc3c(cc2s1)OCO3 | 0 | 41 | 0 | 0 | 0 | 0
CNC(=O)N(O)C1N(/N=C/c2ccc(SC)cc2)C(=S)SC1(C)C (centres undefined) | 0 | - | 36 | 0 | 0 | 0
CCN(CC)CCCNC(=O)c1cn(CC)c2cc(N3CCN(C(=O)c4ccco4)CC3)c(F)cc2c1=O | 0 | 0 | 0 | 0 | 0 | 54
O=c1oc2cc(O)ccc2c2oc3cc(O)ccc3c12 | 0 | 0 | 35 | 0 | 0 | +
O=C(c1cccs1)N1CCc2ccc(NS(=O)(=O)c3ccc(Cl)s3)cc21 | - | 0 | - | - | - | -
O=C(NCC(=O)N1CCO[C@H](c2ccccc2)C1)C(=O)Nc1ccon1 | - | 0 | - | - | - | -
O=C1C(SCCO)=C(SCCO)C(=O)c2ccccc21 | 0 | 101 | 0 | 0 | 0 | 0
COc1ccc(OC)c(Nc2nc(CC(=O)Nc3cccc(C)c3C)cs2)c1 | - | 24 | - | - | - | -
Nc1ccc(-c2c3ccc(=O)cc-3oc3cc(O)ccc23)c(C(=O)O)c1 | 0 | 0 | 0 | 45 | 0 | 0
COc1ccc(Br)c(C(=O)NCCn2nc(C)cc2C)c1 | - | 0 | - | - | - | -
O=C(NN1C(=O)/C(=C\C=C\c2ccco2)SC1=S)c1ccc([N+](=O)[O-])cc1 | - | 0 | - | - | - | -
CSCCC(NC(C)=O)C(=O)Oc1ccc2c3c(c(=O)oc2c1)CCCC3 (centres undefined) | - | 0 | 0 | - | - | +
O=C(NN=Cc1cccc(O)c1)c1ccc(-n2cnnn2)cc1 | - | 0 | - | - | - | -
O=C(Nc1ccc2nc(-c3cccs3)[nH]c2c1)c1cccs1 | 0 | 0 | 54 | 0 | 0 | 0
COc1cccc(C(=O)Nc2ccc(-c3nnc(-c4ccco4)o3)cc2)c1 | 0 | 0 | 0 | 0 | 0 | 0
Cc1cc(NC(=O)Cn2cccc(-c3nc(C4CC4)no3)c2=O)no1 | - | 26 | - | - | - | -
Cc1c(CC(=O)NCCCC(=O)O)c(=O)oc2cc3c(cc12)CCC(C)(C)O3 | 0 | 0 | 0 | 0 | 0 | +
SMILES | Rv3671c protease | SSB-PriA inh | GDH-TPI counter | Mtb UGM inh | Mtb bLac sens | FBA Mtb inh
CCn1cc(C(=O)N2CCN(c3ccc(C(C)=O)cc3)CC2)c2cc(OC)c(OC)cc2c1=O | 0 | 0 | 36 | 0 | 0 | 0
Nc1c(S(=O)(=O)c2cccs2)c2nc3ccccc3nc2n1/N=C/c1cccc(O)c1 | 0 | - | 45.3 | 0 | 0 | 0
O=C(COc1ccc(S(=O)(=O)NC2CCCC2)cc1)N1CCCCC1 | 0 | 0 | 0 | 0 | 0 | 0
COc1cccc(-c2nc(CSc3n[nH]c(=O)c4cc(-c5cccs5)nn34)c(C)o2)c1OC | - | 0 | - | - | - | -
CNC(=S)NN=Cc1ccc(C(C)C)cc1 | - | 0 | - | - | - | -
COc1ccc(OC)c(Nc2nc(CC(=O)NCc3cccnc3)cs2)c1 | - | 0 | - | - | - | -
N#Cc1cc(C#N)c(N2CCN(c3ccccn3)CC2)nc1N | 0 | 0 | 32 | 0 | 0 | 0
Cc1ccc(-c2csc3nc[nH]c(=S)c23)cc1C | 0 | 48.1 | 0 | 0 | 0 | 0
CN1CCCc2cc(C(CNC(=O)Nc3ccc4c(c3)OCO4)N3CCCC3)ccc21 (centres undefined) | - | 0 | - | - | - | -
CC/C(=N/NC(=O)c1ccccc1O)c1c(C)[nH]n(-c2ccccc2)c1=O | 0 | - | 31 | 0 | 0 | 0
O=c1[nH]c(-c2ccccn2)cc2ccccc12 | 0 | 0 | 0 | 0 | 0 | 121
OC(c1ccccc1)(c1nc(-c2cccc(C(F)(F)F)c2)cs1)C(F)(F)F (centres undefined) | - | - | 0 | - | - | 0
Cc1cnc2n(c1=O)C(CC(=O)NCc1ccccn1)CS2 (centres undefined) | - | 0 | - | - | - | -
O=C(CN1C(=O)S/C(=C\c2ccccc2)C1=O)NNC(=O)c1ccccc1O | 0 | 0 | 31 | 0 | 0 | 0
C/C(=N\Nc1ccc(S(=O)(=O)N2CCCCC2)cn1)c1ccc(O)cc1 | 0 | - | 34 | 0 | 0 | 0
